Values without a mark were called inactive. For part of these data: Measured potencies and affinities stand elsewhere. Calls of active or inactive are those of the source. Unless noted, the rule behind the calls is not given here.
Tests used:
[1] = antimalarial activity against Dd2 strain (AID 2302;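 active = growth inhibition above 50% at the single 2 µM test dose, taken to imply half-maximal potency below 2 µM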;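 note: 0% = DMSO untreated growth and 100% = chloroquine plus artemisinin killed control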); details: P. falciparum Dd2 in RBCs, LDH growth readout, 72 h; at 2 µM; hits give high values
[2] = human hepatoma cell viability loss – ATP luminescence, cytotoxicity control for P. falciparum antimalarial project, primary screen (AID 2303;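 active = inhibition above 50%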;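 note: 0% = DMSO wells and 100% = digitonin-killed cells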); details: HepG2 viability, 24-48 h, at 10 µM, hits give high values
[3] = molecular target: L-lactate dehydrogenase (Plasmodium falciparum (isolate CDC / Honduras)) (UniProt Q27743); assay: PfLDH activity inhibition – cell lysate, 3D7 strain, counter-screen for P. falciparum growth inhibition project (AID 2304);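 note: 0% = vehicle and 100% = reference inhibitor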; details: P. falciparum 3D7 crude extract, LDH APAD/NBT absorbance; at 2 µM; hits give high values
[4] = inhibition of 3D7 malaria parasite growth – strain 3D7 (AID 2306);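 note: 0% = DMSO wells and 100% = chloroquine plus artemisinin control wells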; details: P. falciparum 3D7 erythrocytic growth, LDH absorbance, 72 h; at 2 µM; hits give high values
[5] = molecular target: Calcium-dependent protein kinase 1 (Plasmodium falciparum (isolate 3D7)) (UniProt P62344); assay: PfCDPK1 kinase inhibitors, biochemical, TCAMS library (AID 1159585; cut-off not given, nearly all actives have IC50 up to about 0.98 µM;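 note: inhibitors leave more ATP so luminescence rises with inhibition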); details: recombinant PfCDPK1, Kinase-Glo ATP depletion luminescence
[6] = molecular target: Plasmodium falciparum protein kinase 6 (PK6, PF3D7_1337100) (UniProt Q8IDW1); assay: PfPK6 kinase inhibitors, biochemical, TCAMS library (AID 1159586); details: recombinant PfPK6, Kinase-Glo ATP depletion luminescence
[7] = molecular target: Protein kinase 7 (PK7), Plasmodium falciparum 3D7 (PF3D7_0213400) (UniProt Q7YTF7); assay: inhibition of Plasmodium PK7 catalytic activity – biochemical, TCAMS antimalarial set, Kinase-Glo luminescence (AID 1159587); details: recombinant PfPK7, Kinase-Glo ATP depletion luminescence
[8] = molecular target: Calcium-dependent protein kinase 4 (Plasmodium falciparum (isolate 3D7)) (UniProt Q8IBS5); assay: PfCDPK4 kinase inhibitors, biochemical, TCAMS library (AID 1159588; cut-off not given, nearly all actives have IC50 up to about 0.91 µM); details: recombinant PfCDPK4, Kinase-Glo ATP depletion luminescence
Calcium-dependent protein kinase 4 (Plasmodium falciparum (isolate 3D7)), sequence (Q8IBS5 whole entry, looked up): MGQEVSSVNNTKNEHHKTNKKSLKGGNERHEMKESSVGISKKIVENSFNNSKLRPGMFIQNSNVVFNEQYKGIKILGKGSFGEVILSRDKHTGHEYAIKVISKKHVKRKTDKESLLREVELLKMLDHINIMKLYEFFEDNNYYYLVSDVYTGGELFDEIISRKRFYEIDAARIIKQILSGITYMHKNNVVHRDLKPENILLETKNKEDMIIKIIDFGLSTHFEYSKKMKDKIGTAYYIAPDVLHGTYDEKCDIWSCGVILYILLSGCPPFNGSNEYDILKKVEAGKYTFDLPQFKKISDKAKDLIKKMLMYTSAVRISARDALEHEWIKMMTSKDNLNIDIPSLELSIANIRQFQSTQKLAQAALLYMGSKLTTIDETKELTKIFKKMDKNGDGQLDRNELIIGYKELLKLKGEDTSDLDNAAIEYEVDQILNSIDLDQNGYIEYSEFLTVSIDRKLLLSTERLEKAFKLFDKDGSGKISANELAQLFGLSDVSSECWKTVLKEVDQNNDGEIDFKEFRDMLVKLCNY

L-lactate dehydrogenase (Plasmodium falciparum (isolate CDC / Honduras)), sequence (Q27743 whole entry, looked up): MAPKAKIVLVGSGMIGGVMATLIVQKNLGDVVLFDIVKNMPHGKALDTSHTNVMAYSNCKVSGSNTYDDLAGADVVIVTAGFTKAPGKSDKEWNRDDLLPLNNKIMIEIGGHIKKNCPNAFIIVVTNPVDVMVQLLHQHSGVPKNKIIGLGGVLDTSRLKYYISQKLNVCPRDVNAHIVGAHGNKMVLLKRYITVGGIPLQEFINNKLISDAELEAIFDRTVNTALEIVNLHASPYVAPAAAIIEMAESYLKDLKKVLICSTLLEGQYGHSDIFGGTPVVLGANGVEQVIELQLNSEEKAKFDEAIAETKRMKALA
Plasmodium falciparum protein kinase 6 (PK6, PF3D7_1337100), sequence (Q8IDW1 1-305): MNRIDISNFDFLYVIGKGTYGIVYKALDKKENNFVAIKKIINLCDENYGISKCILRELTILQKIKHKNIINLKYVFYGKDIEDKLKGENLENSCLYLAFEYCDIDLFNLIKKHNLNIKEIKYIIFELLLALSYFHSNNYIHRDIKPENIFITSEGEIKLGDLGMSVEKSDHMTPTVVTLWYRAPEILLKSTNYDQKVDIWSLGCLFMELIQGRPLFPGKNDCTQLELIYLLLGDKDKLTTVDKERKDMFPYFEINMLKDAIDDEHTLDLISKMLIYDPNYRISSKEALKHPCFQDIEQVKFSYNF
Calcium-dependent protein kinase 1 (Plasmodium falciparum (isolate 3D7)), sequence (P62344 whole entry, looked up): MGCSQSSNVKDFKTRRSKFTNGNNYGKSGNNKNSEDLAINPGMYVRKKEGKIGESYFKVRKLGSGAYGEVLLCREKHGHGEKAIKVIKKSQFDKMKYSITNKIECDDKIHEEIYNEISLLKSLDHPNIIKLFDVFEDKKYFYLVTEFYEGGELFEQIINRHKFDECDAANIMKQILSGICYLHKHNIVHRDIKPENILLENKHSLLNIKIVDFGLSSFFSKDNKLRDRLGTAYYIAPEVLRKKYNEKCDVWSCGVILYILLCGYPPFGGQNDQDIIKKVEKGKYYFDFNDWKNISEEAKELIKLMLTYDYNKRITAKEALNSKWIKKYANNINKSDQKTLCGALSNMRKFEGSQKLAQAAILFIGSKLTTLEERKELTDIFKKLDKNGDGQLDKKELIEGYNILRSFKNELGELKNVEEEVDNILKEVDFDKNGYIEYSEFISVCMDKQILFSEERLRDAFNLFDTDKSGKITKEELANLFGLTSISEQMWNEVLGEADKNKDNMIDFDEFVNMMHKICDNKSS
Protein kinase 7 (PK7), Plasmodium falciparum 3D7 (PF3D7_0213400), sequence (Q7YTF7 1-343): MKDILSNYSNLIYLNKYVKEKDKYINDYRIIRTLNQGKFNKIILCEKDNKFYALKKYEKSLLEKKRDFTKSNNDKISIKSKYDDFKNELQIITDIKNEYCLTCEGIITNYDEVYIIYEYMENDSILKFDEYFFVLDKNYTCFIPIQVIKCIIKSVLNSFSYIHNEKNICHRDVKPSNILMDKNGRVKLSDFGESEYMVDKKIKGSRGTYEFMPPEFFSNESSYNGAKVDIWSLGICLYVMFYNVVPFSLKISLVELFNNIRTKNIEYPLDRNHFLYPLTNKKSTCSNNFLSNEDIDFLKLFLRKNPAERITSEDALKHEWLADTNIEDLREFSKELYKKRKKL

SMILES | growth inhibition [1] | inhibition [2] | inhibition [3] [%] | growth inhibition [4] | outcome [5] | outcome [6] | outcome [7] | outcome [8]
C[C@@H]1CN(c2ccc3occ(C(=O)Nc4ccc(-c5ccncc5)c(Cl)c4)c3c2)C[C@H](C)N1C | 96% (active) | 14% | -4 | 100% (active) | inactive | inactive | inactive | inactive
Nc1cc(-c2ccc(-c3cccs3)s2)nc2ccccc12 | 50% (active) | 32% | 5 | 100% (active) | inactive | inactive | inactive | inactive
COc1ccccc1NC(=O)CSc1nc2cccnc2n1-c1ccccc1OC | 91% (active) | -4% | -3 | 94% (active) | inactive | inactive | inactive | inactive
O=S(=O)(NCCN1CCCC1)c1ccc(-c2ccc(CNCc3ccc(F)cc3)cc2)cc1 | 44% | 42% | 4 | 94% (active) | inactive | inactive | inactive | inactive
O=C(/C=C/c1ccc(Cl)c(Cl)c1)NCCCCCN1CCCC(CNC(=O)/C=C/c2ccccc2)C1 (configuration not stated) | 6% | 37% | -7 | 98% (active) | inactive | inactive | inactive | inactive
CC(=O)Nc1nc(C(=O)Nc2cccc(-c3ccc(-c4nc5c(C)cccc5[nH]4)s3)c2)cs1 | 67% (active) | 14% | -2 | 101% (active) | inactive | inactive | inactive | inactive
C[C@@H]1CN(c2ccnc3ccc(Sc4ccc(Oc5ccccc5)cc4)cc23)C[C@H](C)N1 | 99% (active) | 33% | 7 | 100% (active) | inactive | inactive | inactive | inactive
CCCCCN1CCCN(Cc2cccc(NC(=O)c3cc4ccccc4s3)c2)CC1 | 30% | 29% | 6 | 99% (active) | inactive | inactive | inactive | inactive
Cc1cc(C)c(O)c(-c2cc(C(=O)Nc3ccc(S(=O)(=O)N4CC(C)OC(C)C4)cc3)[nH]n2)c1 (configuration not stated) | 16% | 31% | -1 | 95% (active) | inactive | inactive | inactive | inactive
NC1=NC2(CCCCC2)N(OCC2CCCCC2)C(N)=N1 | 49% | 70% (active) | 0 | 96% (active) | inactive | inactive | inactive | inactive
COc1ccc(CCC(C)(C)NCC(O)c2cccc(C(F)(F)F)c2)cc1 (configuration not stated) | 98% (active) | 26% | 3 | 99% (active) | inactive | inactive | inactive | inactive
O=C(Nc1ccc(OC2CCN(Cc3ccc(F)cc3)CC2)cc1)c1cccs1 | 52% (active) | 6% | -2 | 84% (active) | inactive | inactive | inactive | inactive
O=C(/C=C/c1ccc(C(F)(F)F)cc1)NCCCCCN1CCCN(C(=O)Nc2ccc(Cl)c(C(F)(F)F)c2)CC1 | 31% | 64% (active) | 4 | 99% (active) | inactive | inactive | inactive | inactive
Fc1ccc(-c2cc3ncnc(N4CCN(CCN5CCCC5)CC4)c3s2)cc1 | 40% | 25% | -1 | 98% (active) | inactive | inactive | inactive | inactive
CCN(CC)CCN(Cc1ccc(-c2ccc(C(F)(F)F)cc2)cc1)C(=O)Cn1c(CCc2cc(F)ccc2F)nc(=O)c2ccccc21 | 52% (active) | 42% | 4 | 98% (active) | inactive | inactive | inactive | inactive
FC(F)(F)c1ccc(CSc2ccc3nnc(-c4ccccn4)n3n2)cc1 | 54% (active) | -2% | -1 | 95% (active) | inactive | inactive | inactive | inactive
Cc1ccc(-n2c(C)nc3c(Nc4ccc(-c5ccncc5)cc4)ncnc32)c(C)c1 | 99% (active) | 38% | -4 | 99% (active) | inactive | inactive | inactive | inactive
COc1ccc([C@@]23Oc4cc(OC)cc(OC)c4[C@]2(O)C2(CC3c3ccccc3)SCCCS2)cc1 (some centres not stated) | 97% (active) | 39% | -10 | 96% (active) | inactive | inactive | inactive | inactive
COc1ccc2nccc([C@@H](O)CN3CCC(NCc4cc5cccc(O)c5[nH]4)CC3)c2c1 | 35% | -10% | -6 | 101% (active) | inactive | inactive | inactive | inactive
COc1ccc(-c2ccc(Nc3cccc(S(=O)(=O)CCN4CCC(CCN(C)C)CC4)c3)nc2)cn1 | 9% | 44% | 3 | 100% (active) | inactive | inactive | inactive | inactive

SMILES | growth inhibition [1] | inhibition [2] | inhibition [3] [%] | growth inhibition [4] | outcome [5] | outcome [6] | outcome [7] | outcome [8]
CC(C)(C)c1ccc(C(=O)Nc2cccc(Nc3c(C(=O)NCc4cccc(C(F)(F)F)c4)cnc4c(O)cccc34)c2)cc1 | 79% (active) | 40% | 1 | 83% (active) | inactive | inactive | inactive | inactive
CC(C)CC(=O)Nc1cc(=O)[nH]c2nc(-c3ccccc3)nn12 | 85% (active) | -6% | -6 | 89% (active) | inactive | inactive | inactive | inactive
CCN(CC)CCNC(=O)c1ccc(NC(=O)c2cc3c(C)nn(-c4ccc(Cl)cc4)c3s2)cc1 | 78% (active) | 24% | -2 | 95% (active) | inactive | inactive | inactive | inactive
CN(C)CC(=O)Nc1cccc(Nc2nccc(NCC(O)c3ccccc3)n2)c1 (configuration not stated) | 3% | 30% | -5 | 102% (active) | inactive | inactive | inactive | inactive
COc1ccc(CCN(C)CCc2ccc(NC(=O)c3cccc4c(=O)c5ccccc5sc34)cc2)cc1 | 33% | 24% | -2 | 95% (active) | inactive | inactive | inactive | inactive
O=C(/C=C/c1ccc(Cl)cc1Cl)NCCCCCN1CCC(c2c[nH]c3ccccc23)CC1 | 9% | 95% (active) | 1 | 99% (active) | inactive | inactive | inactive | inactive
CCCCNC[C@@H](O)[C@H](Cc1ccccc1)NC(=O)c1cc2c3c(c1)c(CC)cn3CCS(=O)(=O)N2C | 98% (active) | -6% | -3 | 99% (active) | inactive | inactive | inactive | inactive
Cc1ccc2c(Cc3cnc(N)nc3N)cc(C)c(N)c2n1 | 92% (active) | -19% | -2 | 91% (active) | inactive | inactive | inactive | inactive
O=C(Nc1ccc2c(c1)CCC2)c1cnc(N2CCN(c3ccncc3)CC2)c(Cl)c1 | 48% | 33% | 2 | 100% (active) | inactive | inactive | inactive | inactive
CCCCCCCN(Cc1ccc(OC(C)(C)C(=O)OCC)cc1)C(=O)Nc1ccccc1OC(F)(F)F | 68% (active) | -2% | 3 | 95% (active) | inactive | inactive | inactive | inactive
OCC1CCN(Cc2ccc(-c3ccc(-c4nc5ccccc5[nH]4)cc3)cc2)CC1 | 84% (active) | 37% | 1 | 100% (active) | inactive | inactive | inactive | inactive
Cc1cc(Nc2ccc(C(C)(C)C)cc2)c2[nH]ncc2n1 | 63% (active) | 31% | 0 | 83% (active) | inactive | inactive | inactive | inactive
O=C(N[C@@H](Cc1ccccc1)CN1CCC(Oc2ccc(F)cc2)CC1)c1ccc(OCCCN2CCCCC2)cc1 | 92% (active) | 38% | 3 | 102% (active) | inactive | inactive | inactive | inactive
O=C(N[C@@H](CC1CCCCC1)C(=O)NCCN1CCCC1)c1ccc(O)c(-c2ccc(Cl)c(Cl)c2)c1 | 99% (active) | 16% | 2 | 99% (active) | inactive | inactive | inactive | inactive
COc1ccc2nc(C)cc(NN=Cc3ccc(F)cc3)c2c1 | 99% (active) | 5% | -8 | 100% (active) | inactive | inactive | inactive | inactive
Clc1ccc(-c2cc(-c3csc(NCCN4CCCCC4)n3)on2)cc1 | 30% | 81% (active) | -9 | 91% (active) | inactive | inactive | inactive | inactive
N#Cc1ccc2c(c1)CN(CCCCNC(=O)c1ccc(-c3ccccc3)cc1)CC2 | 10% | -9% | -1 | 96% (active) | inactive | inactive | inactive | inactive
COc1ccc(N2CCN(CCCCNC(=O)c3ccc(NC(=O)c4ccc(OC(F)(F)F)cc4)cc3)CC2)c(OC)c1 | 90% (active) | 36% | 5 | 101% (active) | inactive | inactive | inactive | inactive
CC[C@H](C)CNC(=O)c1cncc(-c2ccc(CNC3Cc4ccccc4C3)cc2)c1 | 95% (active) | 14% | 3 | 101% (active) | inactive | inactive | inactive | inactive

Source: PubChem BioAssay
